Results published in PMC4336329 (PLoS ONE, 2015).
Hit rate of the full screen: of about 310,000 compounds, about 14,000 (4.5%) showed an effect of 50% or more. Effects have a minus sign here. This excerpt belongs to a sample that is enriched for strong results.
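Note: peak tail current of the secondary pulse compared with the same well before compound.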

The compounds below were run against human ether-à-go-go-related gene (hERG) potassium channel (human, UniProt Q12809) (assay: primary screen, population patch clamp on CHO cells stably expressing hERG; higher = less effect of the substance).
Chain of human ether-à-go-go-related gene (hERG) potassium channel (Q12809 whole entry, looked up): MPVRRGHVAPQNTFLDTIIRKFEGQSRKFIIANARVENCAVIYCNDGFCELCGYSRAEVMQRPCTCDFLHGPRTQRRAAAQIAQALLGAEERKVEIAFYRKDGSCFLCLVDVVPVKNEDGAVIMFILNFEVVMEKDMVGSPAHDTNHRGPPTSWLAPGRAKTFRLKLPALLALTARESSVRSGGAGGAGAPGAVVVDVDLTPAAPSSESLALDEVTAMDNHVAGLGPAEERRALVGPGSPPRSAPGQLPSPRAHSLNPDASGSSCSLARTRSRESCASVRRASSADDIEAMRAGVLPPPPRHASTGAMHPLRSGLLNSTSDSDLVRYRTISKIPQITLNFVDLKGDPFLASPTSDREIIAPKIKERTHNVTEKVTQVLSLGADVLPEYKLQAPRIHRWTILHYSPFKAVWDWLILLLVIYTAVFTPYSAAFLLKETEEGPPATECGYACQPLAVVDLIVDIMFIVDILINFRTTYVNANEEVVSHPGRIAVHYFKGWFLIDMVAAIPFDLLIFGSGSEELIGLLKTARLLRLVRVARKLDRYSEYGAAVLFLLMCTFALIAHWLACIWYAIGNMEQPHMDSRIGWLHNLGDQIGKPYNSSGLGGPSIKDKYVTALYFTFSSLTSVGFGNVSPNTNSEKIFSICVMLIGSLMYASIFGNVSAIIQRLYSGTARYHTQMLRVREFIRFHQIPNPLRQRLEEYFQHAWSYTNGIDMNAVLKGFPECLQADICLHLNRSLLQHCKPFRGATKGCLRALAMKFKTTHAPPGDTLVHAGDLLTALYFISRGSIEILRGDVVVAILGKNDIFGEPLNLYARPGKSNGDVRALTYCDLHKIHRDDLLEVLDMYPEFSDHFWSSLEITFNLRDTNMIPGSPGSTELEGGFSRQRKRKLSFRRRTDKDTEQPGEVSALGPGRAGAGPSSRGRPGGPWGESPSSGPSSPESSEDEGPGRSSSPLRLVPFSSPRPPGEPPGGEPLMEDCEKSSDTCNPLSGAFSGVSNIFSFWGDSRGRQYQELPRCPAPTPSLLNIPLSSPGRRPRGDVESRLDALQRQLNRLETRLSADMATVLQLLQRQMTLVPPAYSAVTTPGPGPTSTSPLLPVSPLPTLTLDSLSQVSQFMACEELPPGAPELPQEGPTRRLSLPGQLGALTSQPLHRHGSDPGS
With `Cc1cc(=O)oc(C)c1C(=O)NCCc1ccccc1` the “hERG current change (%, negative = inhibition) at 10uM” value was 7.49%. For `CCOc1cc(CN2CCCC(C(=O)c3cccc(C(F)(F)F)c3)C2)ccc1O` (centres unmarked), the “hERG current change (%, negative = inhibition) at 10uM” value was -61.2%. `Cc1cc(Br)ccc1NC(=O)CNC(=O)CSc1n[nH]c(N)n1` was tested, and the “hERG current change (%, negative = inhibition) at 10uM” value was 18.5%. With `O=C(CSc1nnc(-c2c[nH]c3ccccc23)n1-c1ccc(F)cc1)NCc1ccco1` the “hERG current change (%, negative = inhibition) at 10uM” value was -22%. For `COc1ccc(NC(=O)Nc2ccccc2SC)cc1OC`, the “hERG current change (%, negative = inhibition) at 10uM” value was 6.08%. For `CC(=O)Nc1ccc(S(=O)(=O)NCC2CCC(C(=O)NCCCN(C)Cc3ccccc3)CC2)cc1` (centres unmarked), the “hERG current change (%, negative = inhibition) at 10uM” value was 6.98%. `CC(C)c1ccc(S(=O)(=O)N2CCN(C(=O)c3ccc(N4CCCC4)c([N+](=O)[O-])c3)CC2)cc1` was tested, and the “hERG current change (%, negative = inhibition) at 10uM” value was -55.1%. `Cc1ccc(S(=O)(=O)NCCC(=O)N2CCC(C(N)=O)CC2)cc1C` was tested, and the “hERG current change (%, negative = inhibition) at 10uM” value was -6.54%. `CCOC(=O)/C=C/C(=O)Nc1ccc(S(=O)(=O)N(C)c2ccccc2)cc1` was tested, and the “hERG current change (%, negative = inhibition) at 10uM” value was -2.23%. In the case of `COC(=O)Cc1c(O)ccn(CCc2ccccc2)c1=O`, the “hERG current change (%, negative = inhibition) at 10uM” value is reported as 51.2%. `COc1ccc(CCN(C)Cc2ccc(C(=O)Nc3ccccc3)cc2)cc1OC` was tested, and the “hERG current change (%, negative = inhibition) at 10uM” value was -67.3%. In the case of `Cc1ccc(-c2noc(C3CCCN(C(=O)c4ccc(C(C)(C)C)cc4)C3)n2)o1` (centres unmarked), the “hERG current change (%, negative = inhibition) at 10uM” value is reported as -19.8%. `CC(C)[C@@H](COc1ccccc1)N1CCN(Cc2ccccc2)CCC1=O` was tested, and the “hERG current change (%, negative = inhibition) at 10uM” value was -29.6%. `Cc1cccc(NC(=O)c2cc(NC(=O)c3ccco3)ccc2Cl)n1` was tested, and the “hERG current change (%, negative = inhibition) at 10uM” value was -29.1%. With `O=[N+]([O-])c1cc(C(F)(F)F)ccc1NC1CCN(Cc2ccccc2)CC1` the “hERG current change (%, negative = inhibition) at 10uM” value was -68%. `CC1CCCN(CCCNC(=O)c2cn(C)c3ccc(S(=O)(=O)N(C)C4CCCCC4)cc3c2=O)C1` (centres unmarked) was tested, and the “hERG current change (%, negative = inhibition) at 10uM” value was -71.4%. In the case of `O=C(CC1C(=O)NCCN1Cc1cccc(C(F)(F)F)c1)NCCc1cnccn1` (centres unmarked), the “hERG current change (%, negative = inhibition) at 10uM” value is reported as 7.22%. For `CC(Oc1ccccc1)C(=O)N1CCN(C(=O)C(C)Oc2ccccc2)CC1` (centres unmarked), the “hERG current change (%, negative = inhibition) at 10uM” value was 8.52%. `O=C(CN1CCCCCC1)Nc1ccc(Br)cc1` was tested, and the “hERG current change (%, negative = inhibition) at 10uM” value was -32.3%. In the case of `Cl.Clc1cccc(OCCN2CCCC2)c1`, the “hERG current change (%, negative = inhibition) at 10uM” value is reported as 2.13%. `Cn1c(CCCOc2ccc(Cl)cc2Cl)nnc1SCC(=O)Nc1cccc(F)c1` was tested, and the “hERG current change (%, negative = inhibition) at 10uM” value was -3.24%. For `Cc1ccc(CN(C)CC(=O)Nc2ccccc2C(=O)NC2CC2)o1`, the “hERG current change (%, negative = inhibition) at 10uM” value was -7.18%. In the case of `Cc1nc(SCC(=O)NC2CCCC2)c2c(C)c(C)sc2n1`, the “hERG current change (%, negative = inhibition) at 10uM” value is reported as -4.48%. `Cc1ccc(Cn2cc(C(=O)c3ccc(F)cc3)c(=O)c3cc4c(cc32)OCCO4)cc1` was tested, and the “hERG current change (%, negative = inhibition) at 10uM” value was -57.1%. In the case of `O=C(O)COCc1nc2ccccc2s1`, the “hERG current change (%, negative = inhibition) at 10uM” value is reported as -7.92%. With `CCC(=O)N(CC)c1nc(-c2ccc(OC)cc2)cs1` the “hERG current change (%, negative = inhibition) at 10uM” value was -5.81%. For `CCCNC(=O)C1CC2Cn3c(nc4ccccc43)C2N1C` (centres unmarked), the “hERG current change (%, negative = inhibition) at 10uM” value was 12.8%. For `CCCN1CCN(CCCNC(=O)c2cc3c(=O)[nH]c4ccc(C)cc4c3s2)CC1`, the “hERG current change (%, negative = inhibition) at 10uM” value was -29.5%. In the case of `COc1ccccc1-n1cnnc1SC(C)C(=O)Nc1cccc([N+](=O)[O-])c1` (centres unmarked), the “hERG current change (%, negative = inhibition) at 10uM” value is reported as -8.19%. In the case of `O=C(OCc1nc2ccccc2[nH]1)C1CCCCC1`, the “hERG current change (%, negative = inhibition) at 10uM” value is reported as 2.85%. With `CCc1nc2ccccc2n1CC(=O)N1CCN(Cc2ccccc2)CC1` the “hERG current change (%, negative = inhibition) at 10uM” value was -61.5%. In the case of `Cc1cccc(N2CCN(CC(=O)NCC3CCCCC3)CC2)c1C.Cl`, the “hERG current change (%, negative = inhibition) at 10uM” value is reported as -6.63%. In the case of `Cc1cc(N2CCN(C)CC2)nc2ccc(NC(=O)CCC(=O)NCCC(C)C)cc12`, the “hERG current change (%, negative = inhibition) at 10uM” value is reported as 13.8%. For `NC(=O)c1ccccc1NC(=O)CN1CCCCCC1`, the “hERG current change (%, negative = inhibition) at 10uM” value was 11.1%. For `CC1CCN(CC(CS(=O)(=O)c2ccc([N+](=O)[O-])cc2)N2CCC(C)CC2)CC1` (centres unmarked), the “hERG current change (%, negative = inhibition) at 10uM” value was -62.1%. `CC(=O)Nc1ccccc1C(=O)N1CCN(Cc2ccccc2)CC1` was tested, and the “hERG current change (%, negative = inhibition) at 10uM” value was 5.02%. `Cc1nc2ncnn2c(C)c1CCC(=O)NCc1ccco1` was tested, and the “hERG current change (%, negative = inhibition) at 10uM” value was -6.62%. With `C=CCNC(=O)c1ccc(CN2CCC(Cc3ccccc3)CC2)cc1` the “hERG current change (%, negative = inhibition) at 10uM” value was -66.8%. With `CCCNC(=S)Nc1ccc(Oc2ccccc2)cc1` the “hERG current change (%, negative = inhibition) at 10uM” value was -10.8%. In the case of `O=C(c1ccccc1)N1CC(COc2ccccc2)OC(c2cccnc2)O1` (centres unmarked), the “hERG current change (%, negative = inhibition) at 10uM” value is reported as -5.14%. In the case of `CN1C(=O)C(CC(=O)O)S/C1=N\N=C\c1ccc(O)cc1O` (centres unmarked), the “hERG current change (%, negative = inhibition) at 10uM” value is reported as 6.03%. For `CCC(C(=O)N1CCN(c2ccccn2)CC1)n1nc(C)n2c(cc3occc32)c1=O` (centres unmarked), the “hERG current change (%, negative = inhibition) at 10uM” value was -5.95%. With `CCc1cc(=O)oc2cc(OCC(=O)N3C[C@H]4C[C@@H](C3)c3cccc(=O)n3C4)ccc12` the “hERG current change (%, negative = inhibition) at 10uM” value was 8.87%. In the case of `c1ccc(-c2ccc(-c3ccccn3)s2)nc1`, the “hERG current change (%, negative = inhibition) at 10uM” value is reported as -8.87%. For `Cc1ccc2c(cnn2C(=O)CCCC(=O)NCc2ccc(F)cc2)c1`, the “hERG current change (%, negative = inhibition) at 10uM” value was -9.47%. For `CCOC(=O)N1CCN(c2c(NCc3ccc(Cl)cc3)c(=O)c2=O)CC1`, the “hERG current change (%, negative = inhibition) at 10uM” value was -17%. In the case of `CC(=O)c1ccc(NC(=S)N(CCCN(C)C)Cc2ccccc2)cc1`, the “hERG current change (%, negative = inhibition) at 10uM” value is reported as -53.3%.
